Target: Neurogenic locus notch homolog protein 2 (Homo sapiens) (UniProt Q04721)
Test: Notch2 binders on small-molecule microarrays, primary screen, biochemical, small-molecule microarray, 635 nm fluorescence, stem cell growth factors (AID 1073)
Conditions: Notch2 binding, higher = more signal

Neurogenic locus notch homolog protein 2 (Homo sapiens), sequence (Q04721 whole entry, looked up): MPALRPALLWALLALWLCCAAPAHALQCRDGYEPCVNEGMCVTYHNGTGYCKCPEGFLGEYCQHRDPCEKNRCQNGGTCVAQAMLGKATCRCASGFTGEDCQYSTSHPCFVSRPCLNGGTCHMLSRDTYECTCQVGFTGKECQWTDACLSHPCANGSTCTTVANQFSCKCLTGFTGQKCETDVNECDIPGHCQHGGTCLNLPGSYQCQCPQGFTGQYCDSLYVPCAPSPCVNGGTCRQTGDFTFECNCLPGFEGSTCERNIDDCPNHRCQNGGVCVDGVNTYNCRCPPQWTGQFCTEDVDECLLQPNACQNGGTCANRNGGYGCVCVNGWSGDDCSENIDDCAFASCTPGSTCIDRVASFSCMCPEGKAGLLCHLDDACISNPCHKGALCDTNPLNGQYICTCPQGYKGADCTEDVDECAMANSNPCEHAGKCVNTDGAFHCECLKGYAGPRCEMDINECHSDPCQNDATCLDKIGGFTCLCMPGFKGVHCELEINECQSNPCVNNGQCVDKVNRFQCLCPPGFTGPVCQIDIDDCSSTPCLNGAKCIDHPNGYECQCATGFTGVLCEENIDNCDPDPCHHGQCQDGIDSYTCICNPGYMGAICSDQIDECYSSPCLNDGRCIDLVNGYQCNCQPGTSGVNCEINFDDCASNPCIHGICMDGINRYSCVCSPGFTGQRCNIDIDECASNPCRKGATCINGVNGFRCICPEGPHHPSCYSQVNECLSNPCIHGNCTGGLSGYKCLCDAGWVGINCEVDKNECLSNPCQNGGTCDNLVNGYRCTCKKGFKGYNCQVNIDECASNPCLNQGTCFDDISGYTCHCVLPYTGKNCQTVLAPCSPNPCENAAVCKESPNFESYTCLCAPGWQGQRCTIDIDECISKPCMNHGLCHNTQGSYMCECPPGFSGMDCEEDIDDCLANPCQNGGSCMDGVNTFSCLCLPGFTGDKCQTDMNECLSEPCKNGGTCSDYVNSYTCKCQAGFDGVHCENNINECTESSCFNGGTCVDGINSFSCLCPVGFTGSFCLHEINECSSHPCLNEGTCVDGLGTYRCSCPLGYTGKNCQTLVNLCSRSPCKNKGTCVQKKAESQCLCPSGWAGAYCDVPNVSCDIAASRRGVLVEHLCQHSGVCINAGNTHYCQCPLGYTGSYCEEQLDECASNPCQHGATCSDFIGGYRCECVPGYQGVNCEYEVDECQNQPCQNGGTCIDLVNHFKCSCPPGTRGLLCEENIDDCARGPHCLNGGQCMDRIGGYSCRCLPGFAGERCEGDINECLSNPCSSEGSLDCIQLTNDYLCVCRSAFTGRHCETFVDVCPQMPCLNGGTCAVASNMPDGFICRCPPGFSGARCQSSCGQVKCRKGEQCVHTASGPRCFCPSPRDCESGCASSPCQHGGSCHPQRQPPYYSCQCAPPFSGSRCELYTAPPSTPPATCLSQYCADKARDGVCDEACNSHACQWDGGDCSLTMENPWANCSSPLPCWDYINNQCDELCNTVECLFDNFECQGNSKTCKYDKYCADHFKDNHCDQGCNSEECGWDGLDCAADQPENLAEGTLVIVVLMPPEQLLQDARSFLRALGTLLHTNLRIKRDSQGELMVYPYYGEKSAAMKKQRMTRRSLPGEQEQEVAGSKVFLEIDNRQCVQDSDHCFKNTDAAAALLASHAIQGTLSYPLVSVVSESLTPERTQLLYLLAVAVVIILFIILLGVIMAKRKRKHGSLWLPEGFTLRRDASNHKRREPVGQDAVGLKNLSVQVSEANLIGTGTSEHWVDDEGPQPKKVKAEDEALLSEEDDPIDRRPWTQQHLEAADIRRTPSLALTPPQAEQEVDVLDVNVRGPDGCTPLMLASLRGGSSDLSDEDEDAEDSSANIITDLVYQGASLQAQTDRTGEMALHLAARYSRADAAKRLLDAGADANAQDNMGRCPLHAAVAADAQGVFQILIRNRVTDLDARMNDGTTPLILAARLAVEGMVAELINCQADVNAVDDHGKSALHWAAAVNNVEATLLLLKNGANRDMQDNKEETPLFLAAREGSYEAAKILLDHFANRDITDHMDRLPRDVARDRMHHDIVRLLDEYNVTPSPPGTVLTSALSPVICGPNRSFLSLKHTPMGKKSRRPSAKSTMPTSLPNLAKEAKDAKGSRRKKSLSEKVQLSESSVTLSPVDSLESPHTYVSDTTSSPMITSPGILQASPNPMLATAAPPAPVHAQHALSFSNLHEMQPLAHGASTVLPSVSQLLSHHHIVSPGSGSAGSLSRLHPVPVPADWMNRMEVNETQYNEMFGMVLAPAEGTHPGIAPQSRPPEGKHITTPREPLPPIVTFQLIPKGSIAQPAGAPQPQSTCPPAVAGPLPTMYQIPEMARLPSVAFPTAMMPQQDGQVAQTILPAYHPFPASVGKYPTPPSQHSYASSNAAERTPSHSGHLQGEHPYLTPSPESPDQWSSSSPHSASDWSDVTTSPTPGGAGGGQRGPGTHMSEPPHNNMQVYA

| Compound | composite z-score |
| --- | --- |
| [N-]=[N+]=Nc1ccccc1[C@@H]1OC(c2ccc(OCCCO)cc2)=N[C@]1(Cc1ccccc1)C(N)=O | 0.824 |
| C=CC[C@]1(C(=O)N(C)C)COC(c2ccc(OCCCO)cc2)=N1 | 0.221 |
| O=C1O[C@@H](c2ccccc2)[C@@H](c2ccccc2)N2[C@@H](c3ccc(O)cc3)[C@]3(C(=O)Nc4ccc(C#CC5=CCCCC5)cc43)[C@@H](C(=O)N3CCCCCCC3)[C@H]12 | 0.861 |
| CCCCC(=C=CC[C@@H](O)c1cccc(OCCO)c1)C[C@@H](O)COCc1ccccc1 | -0.546 |
| [N-]=[N+]=NCc1ccccc1C[C@]1(C(=O)O)COC(c2ccc(OCCCO)cc2)=N1 | -0.664 |
| COC(=O)[C@]1(CO)N=C(c2ccc(OCCCO)cc2)O[C@@H]1c1ccccc1CN=[N+]=[N-] | -0.663 |
| COc1ccc(NN2C(C(O)c3cc(C(F)(F)F)cc(C(F)(F)F)c3)C=CC3C(=O)N(C4CCCCC4)C(=O)C32)cc1 (stereo not given) | 1.37 |
| CN(C)CCCC[C@@H]1NC(=O)[C@H]2C[C@@H](C(=O)NCc3ccc(F)cc3)[C@@H](c3ccc(O)cc3)N2C1=O | 0.201 |
| CCCC=C(CCC)[C@@H](NC(=O)c1ccccc1)c1ccc(C(=O)OC)cc1 | 0.541 |
| C=CCC(OC(C)=O)[C@@H]1[C@@H](N(Cc2cccc3ccccc23)C(=O)c2cccc3ccccc23)c2cc(OCCCO)ccc2N1C(=O)Cc1ccc2ccccc2c1 (stereo not given in full) | -0.168 |
| C=C(COC)/C(=C/C[C@@H](OC(C)=O)c1ccccc1OCCO)c1cc(C(=O)OC)ccc1OC | -0.216 |
| CO[C@H]1O[C@H](CO)[C@@H](OC(=O)Nc2ccc(C(F)(F)F)cc2)[C@H](OC(=O)Nc2ccccc2-c2ccccc2)[C@@H]1OC(=O)Nc1ccccc1-c1ccccc1 | 1.56 |
| CCOC(=O)C[C@H]1[C@H](OC(=O)c2ccc(-c3ccccc3)cc2)[C@@H](NC(=O)CC(C)C)c2cc(OCCCO)ccc2N1C(=O)Cc1ccc(OC)cc1 | 0.119 |
| CCOC(=O)C[C@H]1[C@H](OC(=O)c2cc3ccccc3oc2=O)[C@@H](NC(=O)C2CCCCC2)c2cc(OCCCO)ccc2N1C(=O)Cc1ccc(OC)cc1 | 0.54 |
| N#Cc1ccc(C(O)C2C=CC3C(=O)NC(=O)C3N2Nc2ccccn2)cc1 (stereo not given) | 0.905 |
| O=C1C2C=CC(C(O)c3cccs3)N(Nc3ccccc3)C2C(=O)N1c1ccccc1 (stereo not given) | 0.878 |
| COC(=O)[C@@]1(Cc2ccc(OC)cc2)[C@H]2c3cc(C(=O)N4CCCC4)n(CCc4ccc(OC)c(Br)c4)c3C[C@H]2CN1C(=O)c1ccccc1 | 1.04 |
| CO[C@H]1O[C@H](CO)[C@@H](OC(=O)Nc2ccc(C(F)(F)F)cc2)[C@H](OC(=O)Nc2ccccc2-c2ccccc2)[C@H]1OC(=O)Nc1ccccc1-c1ccccc1 | 1.04 |
| CCOC(=O)C1=C(C(=O)OCC)N(S(=O)(=O)CC[Si](C)(C)C)[C@H](c2ccccc2)CC1 | 1.53 |
| CC(C)C(=C=CC[C@@H](O)c1ccccc1OCCO)C[C@@H](O)c1cc(Cl)cc(Cl)c1O | 1.16 |
| COc1ccc(C#Cc2ccc3c(c2)[C@]2(C(=O)N3)[C@H](C(=O)Nc3nc4ccccc4s3)[C@H]3C(=O)O[C@H](c4ccccc4)[C@H](c4ccccc4)N3[C@@H]2c2ccc(OCCO)cc2)cc1 | 1.5 |
| CC(=O)n1cc(C(O)C2C=CC3C(=O)N(c4ccccc4)C(=O)C3N2Nc2ccccc2F)c2ccccc21 (stereo not given) | 0.021 |
| COCCOC(=O)N1C(=O)[C@@]2(c3cc(C#CC4(O)CCCCCC4)ccc31)[C@H](c1ccc(OCCO)cc1)N1[C@H](c3ccccc3)[C@H](c3ccccc3)OC(=O)[C@H]1[C@@H]2C(N)=O | 0.96 |
| COc1cc2c(cc1O)C(c1ccc(CN3CCCC3)cc1)N(Cc1ccc([N+](=O)[O-])o1)CC2 (stereo not given) | 0.345 |
| COc1ccc(CCNC(=O)[C@@]2(C)c3ccccc3C(=O)N(Cc3cc(C(F)(F)F)cc(C(F)(F)F)c3)[C@H]2c2ccc(CO)cc2)cc1 | -0.57 |
